The campaign covered roughly 5,500 compounds. About 2,000 (36%) were called active. Inconclusive results (about 18%) are left out. Rule as the data show it: active = normalized growth mostly below about 0.91 (no sharp cut-off); inconclusive = no clear call, values can overlap the other calls; inactive = mostly above about 0.92. The list shows a part of the results.
Experiment: chemical genetic growth profiling, strain panel (AID 1159580);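 also: tested at 20 µM; growth read once vehicle control cultures reached saturation at 30 °C; 1 = growth at the plate median or of vehicle wells; lower values mean less growth of the strain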
Conditions: S. cerevisiae deletion strains, growth OD

Measured: normalized growth

Brc1c(NC2=NCCN2)ccc2nccnc12
inactive: locus YAL040C, strain CLN3, stronger effect = lower value 1.01 | locus YCL061C, strain MRC1 (second series), stronger effect = lower value 1 | locus YDR363W, strain ESC2, stronger effect = lower value 1 | locus YER002W, strain NOP16, stronger effect = lower value 1.01 | locus YGR229C, strain SMI1, stronger effect = lower value 1.01 | locus YMR307W, strain GAS1, stronger effect = lower value 0.994 | locus YNL175C, strain NOP13, stronger effect = lower value 0.989 | locus YNL197C, strain WHI3, stronger effect = lower value 0.981 | locus YNL224C, strain SQS1, stronger effect = lower value 0.994 | locus YNL322C, strain KRE1, stronger effect = lower value 1 | locus YOR083W, strain WHI5 (second series), stronger effect = lower value 1 | locus YPL241C, strain CIN2, stronger effect = lower value 1
